According to PubChem BioAssay (NCATS):
Inconclusive results are not listed. The source made the active and inactive calls. The call rests on the fitted dose curve; in most records, active means well fitted inhibition curve with a large enough effect; inconclusive means small, poorly fitted or top-dose-only effect; inactive means flat fitted curve, though single readings scatter.

What was measured:
[1] = system: CRL-7250; experiment: Cytotoxic Profiling of Annotated Libraries Using Quantitative High-Throughput Screening (AID 1296008); details: Five cell lines viability, CellTiter-Glo ATP luminescence, 48-72 h; max response: hits give low values; on max response: on the % scale 0 is the no-effect control and ±100 the full control effect
How it was run: (§1)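 Cytotoxicity was measured as CellTiter-Glo ATP luminescence, read after 10 min at room temperature. Compound treatment of the cells lasted 48 or 72 hr at 37 degrees Celsius in a qHTS format.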

[2] = system: HEK293; experiment: as above; details: Five cell lines viability, CellTiter-Glo ATP luminescence, 48-72 h; max response: hits give low values
How it was run: as §1

[3] = system: HaCat; experiment: as above; details: Five cell lines viability, CellTiter-Glo ATP luminescence, 48-72 h; max response: hits give low values
How it was run: as §1

[4] = system: KB-3-1; experiment: as above; details: Five cell lines viability, CellTiter-Glo ATP luminescence, 48-72 h; max response: hits give low values
How it was run: as §1

[5] = system: NIH3T3; experiment: as above; details: Five cell lines viability, CellTiter-Glo ATP luminescence, 48-72 h; max response: hits give low values
How it was run: as §1

[6] = system: HACAT; experiment: qHTS assay to identify novel small-molecules to repurpose for Merkel cell carcinoma treatment (AID 1296009); details: MCC and control cell lines, CellTiter-Glo viability, 72 h; at 44.8 µM (top of the series) unless noted
How it was run: (§2)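 After compound transfer in DMSO, plates were kept 72 hr at 37 degree celsius. Luminescent ATP signal from CellTiter-Glo served as viability measure, normalized against DMSO and no-cell controls.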

[7] = system: HEK293T; experiment: as above; details: MCC and control cell lines, CellTiter-Glo viability, 72 h; series mostly up to 44.8 µM
How it was run: as §2
Further: nearly all actives have a fitted effect of over 60% in size.

O=C(O)C[C@H]1CCC(=O)[C@@H]1C/C=C\CCOC1OC(CO)C(O)C(O)C1O (stereo partly specified)
inactive: max response [1] -7.42% | outcome [2] | outcome [3] | max response [4] 1.25% | outcome [5] | outcome [6] | Potency [7]

c1ccc(C(OC2CCN(CCCc3nn[nH]n3)CC2)c2ccccc2)cc1
inactive: outcome [1] | outcome [2] | outcome [3] | max response [4] -3.18% | outcome [5] | outcome [6] | Potency [7]

CC(=O)OC(CSC1CCC(=O)OC(C)CCC(=O)C1)C(=O)O (stereo unspecified)
inactive: max response [1] -6.05% | outcome [2] | outcome [3] | outcome [4] | outcome [5] | outcome [6] | Potency [7]

C=C[C@H]1[C@H](O[C@@H]2O[C@H](CO)[C@@H](O)[C@H](O)[C@H]2O)OC=C(C(=O)OC)[C@H]1C[C@@H]1N[C@H](C(=O)O)Cc2c1[nH]c1ccccc21
inactive: max response [1] 2.01% | outcome [2] | outcome [3] | max response [4] -4.8% | max response [5] -2.92% | outcome [6] inactive [at 17.4 µM] | Potency [7]

COC(=O)C1=CO[C@@H](O[C@@H]2O[C@H](CO)[C@@H](O)[C@H](O)[C@H]2O)[C@@H]2[C@@H](C(=O)OC)[C@@H](O)C(O)[C@H]12 (stereo partly specified)
inactive: max response [1] -2.23% | outcome [2] | outcome [3] | max response [4] 0.336% | max response [5] 1.13% | outcome [6] inactive [at 17.4 µM] | Potency [7]

C=C1CCC(OC(C)=O)C2(C)CC3(O)OC(=O)C(C)=C3CC12 (stereo unspecified)
inactive: max response [1] -6.35% | outcome [2] | outcome [3] | max response [4] 4.81% | max response [5] -2.74% | outcome [6] | Potency [7]

O=C1[C@H](O[C@@H]2O[C@H](CO)[C@@H](O)[C@H](O)[C@H]2O)Oc2ccccc2N1O
inactive: max response [1] 1.51% | outcome [2] | outcome [3] | max response [4] 3.12% | max response [5] 0.0797% | outcome [6] | Potency [7]

C=C1CC/C=C(/CO)C(=O)C[C@@H]2[C@@H]1CC2(C)C
inactive: outcome [1] | outcome [2] | outcome [3] | max response [4] 2.82% | max response [5] 0.52% | outcome [6] | Potency [7]

COC1(CC(C)C)NC(=O)C(O)(Cc2ccccc2)NC1=O (stereo unspecified)
inactive: max response [1] 2.47% | outcome [2] | outcome [3] | max response [4] -4.71% | outcome [5] | outcome [6] | Potency [7]

O=C(/C=C/c1ccc(O)cc1)OCC1=CC2OC(=O)C3=CO[C@@H](O[C@@H]4O[C@H](CO)[C@@H](O)[C@H](O)[C@H]4O)[C@H]1[C@@H]32 (stereo partly specified)
inactive: max response [1] -2.07% | outcome [2] | outcome [3] | outcome [4] | max response [5] -2.28% | outcome [6] inactive [at 17.4 µM] | Potency [7]

O=C1CC(c2ccc([N+](=O)[O-])cc2)=NN1c1ccccc1
inactive: outcome [1] | outcome [2] | outcome [3] | max response [4] 3.45% | max response [5] 2.7% | outcome [6] | Potency [7]

O=S(=O)(NC1CCNCC1)c1cc(S(=O)(=O)c2ccccc2)ccc1C(F)(F)F
inactive: max response [1] 1.06% | outcome [2] | outcome [3] | max response [4] 3.12% | outcome [5] | outcome [6] | Potency [7]

COc1cc(C2Oc3c(OC)cc(CCCO[C@@H]4O[C@H](CO)[C@@H](O)[C@H](O)[C@H]4O)cc3C2CO)ccc1O (stereo partly specified)
inactive: max response [1] -0.0218% | outcome [2] | outcome [3] | max response [4] 1.37% | max response [5] 3.22% | outcome [6] inactive [at 17.4 µM] | Potency [7]

O=C(/C=C/c1ccc(O)cc1)OC[C@]12O[C@H]1[C@@H](O)[C@@H]1C=CO[C@@H](O[C@@H]3O[C@H](CO)[C@@H](O)[C@H](O)[C@H]3O)[C@@H]12
inactive: max response [1] -7.12% | outcome [2] | outcome [3] | max response [4] 8.48% | outcome [5] | outcome [6] inactive [at 17.4 µM] | Potency [7]

C[C@@H]1O[C@@H](O[C@H]2[C@H](O[C@H]3[C@H](O[C@H]4CC[C@@]5(C)C(CC[C@]6(C)C5CC=C5[C@@H]7CC(C)(C(=O)O)C[C@@H](O)[C@]7(C)CC[C@]56C)[C@@]4(C)CO)O[C@H](C(=O)O)[C@@H](O)[C@@H]3O)O[C@H](CO)[C@H](O)[C@@H]2O)[C@H](O)[C@H](O)[C@H]1O (stereo partly specified)
inactive: max response [1] -5.52% | outcome [2] | outcome [3] | outcome [4] | max response [5] -3.63% | outcome [6] inactive [at 9.27 µM] | outcome [7] inactive [at 9.27 µM]

O=C(O[C@@H]1O[C@H](CO)[C@@H](O)[C@H](O)[C@H]1O)c1c(O)cc(O)cc1/C=C/c1ccccc1
inactive: max response [1] 2.06% | outcome [2] | outcome [3] | outcome [4] | max response [5] 3.61% | outcome [6] inactive [at 17.4 µM] | Potency [7]

CC(C)CNC(=O)/C=C/CCCCc1ccc2c(c1)OCO2
inactive: max response [1] -4.34% | outcome [2] | outcome [3] | max response [4] 4.53% | max response [5] -0.808% | outcome [6] | Potency [7]

CC(C)(O)c1ccc2c(c1)C(=O)CC1[C@](C)(CO)CCC[C@]21C (stereo partly specified)
inactive: max response [1] -1.72% | outcome [2] | outcome [3] | max response [4] -6.05% | max response [5] -3.87% | outcome [6] | Potency [7]
